T cruzi growth-1: T. cruzi intracellular proliferation inhibitors, primary screen, cell-based, beta-gal Tulahuen parasites, NIH3T3 host, luminescence | T. cruzi beta-gal in NIH3T3, GalScreen luminescence, 90 h | inhibition, % at 8.34 µM | 77,000 tested, 5.9% active | AID 624255, 2012;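 active means mean inhibition above about 93%, with at least 55% of replicates each passing it, limit read from the data, passing the limit was not always enough; inconclusive means only one of those two conditions holds; inactive means neither condition holds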
Pf Dd2 inh: P. falciparum Dd2 growth inhibitors, primary screen, SYBR Green fluorescence, single dose replicates; 94,000 tested, 2.3% active; 72 h; hits give low values; activity change, % at 10 µM; in the data active means activity change below about -80%; inconclusive means no clear call, values can overlap the other calls
C diff growth: C. difficile growth inhibitors, primary screen, HTS; AID 1259249, 2017; growth activity, negative = inhibition, % at 16 µg/mL (by protocol); 86,000 tested, 0.25% active; Clostridium difficile clinical isolate growth, OD600, 24 h; hits give low values;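 active means mean growth activity at or below -80% and every replicate also at or below -80%; inconclusive means mean at or below -80% but some replicate above -80%; inactive means mean growth activity above -80%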
T cruzi growth-2: T. cruzi intracellular proliferation inhibitors, confirmation, cell-based, NIH3T3 host, beta-gal parasite, luminescence, cherry-pick; shares compounds with T cruzi growth-1; T. cruzi beta-gal in NIH3T3, GalScreen luminescence, 90 h; inhibition, % at 8.35 µM; 5,600 tested, 72% active;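 active means mean replicate inhibition above about 95% and at least 55% of replicates individually reaching it, limit read from the data; inconclusive means only one of the two criteria is met; inactive means neither criterion is met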
T cruzi growth-3: inhibitors of intracellular T. cruzi replication, confirmation, NIH3T3 host cells, beta-gal parasites, cherry-pick, set 2 | shares compounds with T cruzi growth-1 | 5,600 tested, 21% active | T. cruzi beta-gal in NIH3T3, GalScreen luminescence, 90 h | inhibition, % at 2.09 µM | AID 651740, 2012;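 active means mean inhibition above about 95%, with at least 55% of replicates also reaching it, limit read from the data; inconclusive means meets just one of the two conditions; inactive means meets neither condition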
NIH3T3 tox: cytotoxicity in mouse NIH/3T3 fibroblasts, confirmation, cytotoxicity control for T. cruzi proliferation inhibitor project, cell-based, cherry-pick, single point; shares compounds with T cruzi growth-1; NIH/3T3 viability, CellTiter-Glo ATP luminescence, 90 h; cytotoxicity (signal decrease), % at 8.35 µM; 5,600 tested, 14% active;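 active means mean signal decrease across replicates above about 35% based on untreated-well scatter, with enough replicates individually passing, limit read from the data; inconclusive means no rule stated though some were filed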
3T3 cytotox 2: NIH/3T3 fibroblast cytotoxicity, confirmation, cytotoxicity control, cell-based, cherry-pick, single point, set 2 | shares compounds with T cruzi growth-1 | NIH/3T3 viability, CellTiter-Glo ATP luminescence, 90 h | inhibition, % at 24.9 µM | 5,600 tested, 56% active;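 active means mean loss of cell viability signal at or above a set limit, and enough replicates individually reaching it; inconclusive means meets only the mean limit or only the replicate share; inactive means meets neither condition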
Of the large screens only hits and unclear results are named; the others gave an inactive call (follow-up assays come after a bar, where shown). Hits are enriched below; roughly 6.8% of the tested compounds scored in any of these assays.

CCC(=O)N1CC2(C1)CN(Cc1cccc(Cl)c1)[C@@H](CO)c1c2c2ccc(OC)cc2n1C	none (no result: T cruzi growth-1)
CCC(=O)N(C)C[C@@H]1Oc2ncc(-c3ccc(C)cc3)cc2C(=O)N([C@H](C)CO)C[C@H]1C	none
CC(C)CN(C[C@H]1N[C@H](CO)[C@H]1c1ccccc1)C(=O)CN(C)C	none
O=S(=O)(c1cccs1)N1CCCCN2[C@H](CO)[C@H](c3ccc(-c4ccccc4)cc3)[C@@H]2C1	T cruzi growth-1 inconclusive | T cruzi growth-2 107 | T cruzi growth-3 inactive | NIH3T3 tox inactive | 3T3 cytotox 2 inactive
C[C@@H]1CCCCO[C@H](CN(C)Cc2ccc3c(c2)OCO3)[C@H](C)CN([C@H](C)CO)C(=O)c2cc(NC(=O)Nc3ccc(F)cc3)ccc2O1	T cruzi growth-1 96 | T cruzi growth-2 103 | T cruzi growth-3 inactive | NIH3T3 tox inactive | 3T3 cytotox 2 104
O=C([C@@H]1[C@@H](CO)[C@@H]2Cn3c(ccc(/C=C/c4ccccc4)c3=O)[C@H]1N2)N1CCCCC1	none
CC(C)NC(=O)N(C)C[C@H]1Oc2ncc(-c3cccc(C#N)c3)cc2C(=O)N([C@@H](C)CO)C[C@@H]1C	none
O=C(C1CCCC1)N1CCCCN2[C@H](CO)[C@H](c3ccc(C#CC4CC4)cc3)[C@H]2C1	T cruzi growth-1 113 | T cruzi growth-2 104 | T cruzi growth-3 inactive | NIH3T3 tox inactive | 3T3 cytotox 2 37
CN(C)CC(=O)N1[C@H](CO)[C@H](c2ccccc2)C12CN(C(=O)c1cccc(F)c1)C2	none (no result: T cruzi growth-1)
O=C(Nc1ccc(Cl)cc1)N1C[C@H]2[C@@H](c3ccccc31)[C@H](CO)N2CC1CCCC1	none
COc1ccccc1CNC(=O)C[C@H]1C[C@@H]2c3cc(NC(=O)C4CCOCC4)ccc3O[C@@H]2[C@@H](CO)O1	none
C/C=C/c1cnc2c(c1)C(=O)N([C@@H](C)CO)C[C@@H](C)[C@@H](CN(C)C(=O)C1CCCCC1)O2	none
Cc1ccc(S(=O)(=O)N2C[C@H](O)COC[C@H]3O[C@H](CC(=O)NCc4ccc(Cl)c(Cl)c4)CC[C@@H]32)cc1	none (no result: C diff growth)
C[C@H](CO)N1C[C@H](C)[C@H](CN(C)S(=O)(=O)c2ccccc2)Oc2ncc(C#Cc3ccc(F)cc3)cc2C1=O	T cruzi growth-1 inconclusive | T cruzi growth-2 107 | T cruzi growth-3 inactive | NIH3T3 tox inactive | 3T3 cytotox 2 inactive
C[C@H](CO)N1C[C@H](C)[C@@H](CN(C)C(=O)c2ccccc2)OCCCC[C@H](C)Oc2ccc(NC(=O)c3ccncc3)cc2C1=O	none
O=S(=O)(c1ccc(F)cc1)N1C[C@H]2[C@@H](c3ccccc31)[C@H](CO)N2Cc1ccccc1Cl	T cruzi growth-1 108 | T cruzi growth-2 102 | T cruzi growth-3 inactive | NIH3T3 tox inactive | 3T3 cytotox 2 38
OC[C@H]1[C@@H](c2ccc(C#Cc3ccccc3F)cc2)[C@@H]2CN(CC3CCOCC3)CCCCN12	none
C[C@@H]1CN([C@@H](C)CO)S(=O)(=O)c2ccc(C3=CCCCC3)cc2O[C@H]1CN(C)S(=O)(=O)c1ccc(F)cc1	T cruzi growth-1 121 | T cruzi growth-2 104 | T cruzi growth-3 inactive | NIH3T3 tox inactive | 3T3 cytotox 2 31
C[C@@H]1CN([C@@H](C)CO)C(=O)c2cc(NC(=O)C3CCCCC3)ccc2O[C@@H](C)CCCCO[C@H]1CN(C)S(=O)(=O)c1ccccc1	none
COc1ccc(NC(=O)Nc2ccc3c(c2)[C@@H]2C[C@@H](CC(=O)NCCc4ccccc4)O[C@@H](CO)[C@@H]2O3)cc1	T cruzi growth-1 179 | T cruzi growth-2 111 | T cruzi growth-3 105 | NIH3T3 tox inactive | 3T3 cytotox 2 inactive
COc1ccccc1-c1ccc2n(c1=O)C[C@H]1[C@H](CO)[C@@H](C(=O)N3CCN(C)CC3)[C@@H]2N1CC1CC1	none
C[C@@H]1CN([C@@H](C)CO)S(=O)(=O)c2ccc(/C=C/c3ccccc3)cc2O[C@@H]1CN(C)C	none
CN1[C@@H]2c3ccc(-c4ccccc4)c(=O)n3C[C@H]1[C@H](CO)[C@H]2C(=O)NCC1CC1	none
Cc1ccc(S(=O)(=O)Nc2ccc3c(c2)C(=O)N([C@H](C)CO)C[C@@H](C)[C@H](CN(C)S(=O)(=O)c2ccc(Cl)cc2)O3)cc1	none (no result: T cruzi growth-1)
CCCC#Cc1cnc2c(c1)C(=O)N([C@@H](C)CO)C[C@@H](C)[C@@H](CN(C)S(=O)(=O)c1ccccc1)O2	none
O=C(C[C@H]1CC[C@@H]2[C@H](COC[C@H](O)CN2Cc2ccccc2F)O1)NCc1ccccc1F	none
C[C@@H]1CCCCO[C@H](CN(C)S(=O)(=O)c2ccc(Cl)cc2)[C@H](C)CN([C@H](C)CO)C(=O)c2cc(N(C)C)ccc2O1	T cruzi growth-1 101 | T cruzi growth-2 104 | T cruzi growth-3 inactive | NIH3T3 tox inactive | 3T3 cytotox 2 inactive
C[C@H](CO)N1C[C@H](C)[C@H](CN(C)CC2CC2)Oc2ccc(NS(=O)(=O)c3cccs3)cc2CC1=O	none
O=C(O)C[C@@H]1C[C@H]2c3cc(NC(=O)C4CCOCC4)ccc3O[C@H]2[C@@H](CO)O1	none (no result: T cruzi growth-1)
C[C@H]1CN([C@@H](C)CO)S(=O)(=O)c2ccc(-c3ccccc3)cc2O[C@@H]1CN(C)C(=O)C1CCCCC1	none
CN1c2ccc(C3=CCCCC3)cc2[C@@H]2[C@@H](CCN2S(=O)(=O)c2ccccc2)[C@@H]1CO	T cruzi growth-1 105 | T cruzi growth-2 96 | T cruzi growth-3 106 | NIH3T3 tox inactive | 3T3 cytotox 2 78
CS(=O)(=O)N1CCCCN2[C@H](CO)[C@@H](c3ccc(C#Cc4ccccn4)cc3)[C@@H]2C1	none
